Data from PubChem BioAssay.

test: reducers of endogenous Her2 protein level, primary screen, SKBR3 breast tumor cells, AlphaScreen, ATP viability (AID 461); details: 18-24 h, measured here: SKBR3 viability, ATP luminescence, at 10 µM;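 note: percent of carrier control wells set as 100% viability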

For `COC(=O)c1cnn2c(C(F)(F)F)cc(-c3ccco3)nc12`, which viability is on record?
Its viability is 99%.

With `CCOC(=O)c1ccc(NC(=O)CCc2nc(-c3cccc(C)c3)no2)cc1` as the molecule, how does the viability read?
Its viability is 114%.

For `COc1ccccc1C(=O)N1CCN=C1SCc1cccnc1`, which viability is on record?
The viability was 102%.

With `c1cncc(-c2nnc3sc(-c4ccco4)nn23)c1` as the molecule, how does the viability read?
Its viability is 118%.

Which viability does the source give for `CC1CN(c2nc(-c3ccccc3)nc3ccccc23)CC(C)O1` (stereo not given) here?
The viability was 91%.

Which viability does the source give for `O=C(NC1CCN(Cc2nnnn2CCc2ccccc2)CC1)c1ccccc1F` here?
Its viability is 81.5%.

Which viability does the source give for `O=S(=O)(c1ccc(OCC(O)CN2CCC(Cc3ccccc3)CC2)cc1)N1CCOCC1` (stereo not given) here?
The viability was 81.5%.

With `COc1ccc(C2N(C(=O)c3ccccc3)CCN2C(=O)c2ccccc2)cc1` as the molecule, how does the viability read?
Its viability is 114%.

For `CCSC1=NCN(CCCC(=O)O)CN1`, which viability is on record?
The viability was 118%.

For `O=C(CCOc1ccccc1)NCc1ccccc1`, which viability is on record?
Its viability is 122%.

Which viability does the source give for `CCOC(=O)c1ccccc1NC(=O)c1cc2sccc2n1C` here?
The viability was 90%.

With `C=CCn1c(SCC(=O)NC23CC4CC(CC(C4)C2)C3)nc(O)cc1=O` as the molecule, how does the viability read?
The viability was 138%.

For `O=C(OCc1ccc2c(c1)OCO2)c1ccc(S(=O)(=O)N2CCCCC2)cc1`, which viability is on record?
The viability was 75.5%.

Which viability does the source give for `COC(=O)N1CC(c2ccccc2)CC1=O` (stereo not given) here?
Its viability is 96.5%.

With `COc1ccc(C2=Nn3c(nnc3-c3ccccc3)SC2)cc1OC` as the molecule, how does the viability read?
The viability was 124%.

For `CCOc1ccc(Cl)cc1S(=O)(=O)N1CCCC1`, which viability is on record?
Its viability is 100%.

With `Cn1c(SCCN2CCCCC2)nnc1-c1ccccc1Br` as the molecule, how does the viability read?
Its viability is 94.5%.

With `O=C(COc1ccccc1)N1CCN(C(=O)c2cccc(F)c2)CC1` as the molecule, how does the viability read?
Its viability is 112%.

Which viability does the source give for `COc1ccc(CN2CC(C(=O)NCCCOC(C)C)CC2=O)cc1` (stereo not given) here?
Its viability is 101%.

For `COC(=O)CSc1nc(C)c(C(C)=O)cc1C#N`, which viability is on record?
The viability was 92%.

With `Cn1c(=O)c2c(nc(Br)n2CCSc2ncccn2)n(C)c1=O` as the molecule, how does the viability read?
Its viability is 98%.

Which viability does the source give for `O=C(NCC(c1cccnc1)N1CCOCC1)c1cccs1` (stereo not given) here?
Its viability is 101%.

With `O=C(CSc1nnnn1-c1ccc(Cl)cc1)NC(=O)Nc1ccc2c(c1)OCCO2` as the molecule, how does the viability read?
The viability was 104%.

With `Cc1nc2sc(C(c3ccco3)N3CCN(c4ccccc4F)CC3)c(O)n2n1` (stereo not given) as the molecule, how does the viability read?
The viability was 97%.

With `CC1CCCCC1NC(=O)CN1CCN(Cc2ccccc2Cl)C1=O` (stereo not given) as the molecule, how does the viability read?
Its viability is 102%.

For `COc1ccc(-n2c(=O)[nH]cc(C(=O)Nc3ccc(NC(C)=O)cc3)c2=O)cc1`, which viability is on record?
Its viability is 100%.

For `CCN(CC)CCN1C(=O)C(=O)/C(=C(/O)c2c(C)[nH]c(C(=O)OC)c2C)C1c1ccco1` (stereo not given), which viability is on record?
Its viability is 88%.

For `Cc1nc(N2CCc3ccccc32)[nH]c(=O)c1CCC(C)C`, which viability is on record?
The viability was 87.5%.

For `C=COC(=O)CSc1snc(SCC(=O)OC)c1C#N`, which viability is on record?
The viability was 85.5%.

For `COc1ccc2[nH]c(=O)c(CN(C(=O)c3ccncc3)C(C)C)cc2c1`, which viability is on record?
The viability was 96%.

Which viability does the source give for `Cc1ccc2cc3cc(C(=O)N4CC(C)CC(C)C4)oc3nc2c1` (stereo not given) here?
The viability was 108%.

With `O=C(C1CCN(c2nnnn2-c2ccccc2)CC1)N1CCN(c2ccccc2)CC1` as the molecule, how does the viability read?
Its viability is 106%.

With `CCCCSCCCNC(=O)CS(=O)Cc1nc(-c2cccc(C)c2)oc1C` (stereo not given) as the molecule, how does the viability read?
Its viability is 98.5%.

With `Cc1cc(C)n(-c2nnc(C)n2/N=C/c2ccccc2F)n1` as the molecule, how does the viability read?
Its viability is 94%.

Which viability does the source give for `O=C(O)c1cc(-c2ccccc2Cl)n[nH]1` here?
Its viability is 92%.

With `O=C1c2ccccc2C(=O)N1CC(O)Cn1nnc2ccccc21` (stereo not given) as the molecule, how does the viability read?
Its viability is 120%.

For `COCCN(C(=O)CCC(=O)Nc1ccccn1)C(C(=O)NC1CCCC1)c1ccc(OC)cc1` (stereo not given), which viability is on record?
Its viability is 106%.

For `CCOC(=O)c1ccccc1NC(=O)COC(=O)C1=COCCO1`, which viability is on record?
Its viability is 98.5%.

Which viability does the source give for `Cc1ccc(-c2cc(C(=O)O)n[nH]2)o1` here?
The viability was 95.5%.

With `Cn1c(=O)c2c(nc(SCCCO)n2Cc2ccccc2Cl)n(C)c1=O` as the molecule, how does the viability read?
Its viability is 80.5%.
